Test results as given in ChEMBL document CHEMBL4888484, “Replenishing the malaria drug discovery pipeline: Screening and hit evaluation of the MMV Hit Generation Library 1 (HGL1) against asexual blood stage Plasmodium falciparum ,using a nano luciferase reporter read-out” (2022).
In all, about 4,800 compounds went through this assay and about 420 (8.8%) showed an effect of 50% or more. The entries come from a sample that favours strong results as a whole.

What follows are compounds tested on Plasmodium falciparum (assay: Confirmatory screen in NF54 nanoGlo assay, in single point, at 2uM, 72h). Conditions: timepoint 72 hour.
Type: functional, Erythrocyte

| Structure (SMILES) | % Inhibition |
| --- | --- |
| Cc1nc([C@H](C)NC(=O)c2ccc(S(C)(=O)=O)cc2)cs1 | 3% |
| COc1ccc(-c2noc(Cn3c(=O)c4ccccc4n(CC(=O)Nc4cc(Cl)ccc4C)c3=O)n2)cc1 | -3% |
| O=S(=O)(Nc1ccc(F)cc1OCC1CC1)c1cn[nH]c1 | -12% |
| COc1ccc([C@@H]2CN(S(=O)(=O)c3ccc(OC)cc3)CCN2C)cc1 | 1% |
| CN(Cc1ccccc1)C(=O)C[C@H]1CCN(C(=O)c2cnccn2)C1 | -1% |
| Clc1cc(CN2CC[C@@]3(CCCOC3)C2)ccc1OCCN1CCOCC1 | 0% |
| CCc1nc(NS(=O)(=O)c2cc(Cl)sc2Cl)no1 | -4% |
| COC(=O)[C@]1(C)CN(C(=O)NCc2cc(C#N)ccc2F)C[C@H]1C | 7% |
| Brc1cncnc1N1CCC[C@H](c2nnn[nH]2)C1 | -15% |
| CCC[C@H](NC(=O)c1ccc(Cl)o1)c1nnn[nH]1 | 6% |
| CN1CCC(N2CCN(Cc3ccc4cc(O)ccc4c3)CC2)CC1 | 46% |
| Cc1csc(NC(=O)[C@]2(C)Oc3ccccc3NC2=O)n1 | 0% |
| O=C(CCn1ncc2c(Cl)cccc21)NCC1CCCC1 | -9% |
| O=C(CNC(=O)c1ccc(C(F)(F)F)cc1)Nc1cnc2c(c1)COCC2 | -1% |
| O=C(NC1=NN2C(=NC(c3ccc(Cl)cc3)=C[C@H]2c2ccc(F)cc2)N1)c1ccc(Cl)cc1 | 32% |
| O=C(NCCc1nnc[nH]1)C1(Cc2ccccc2)CC2CCC1C2 (configuration not stated) | -9% |
| O=C(CCn1nc(-c2cccc(Cl)c2)ccc1=O)NCc1ccc(F)cc1F | -2% |
| CN1CCC(Nc2ncnc3c2cnn3C)C1c1ccc(Cl)cc1 (configuration not stated) | 4% |
| Cn1c(CCNC(=O)CCc2cccnc2)nc2cc(Cl)ccc21 | -3% |
| COc1cc(C(=O)N2CCN(c3ccccc3)CC2)cc2occc12 | -2% |
| CCn1c(=O)c(N2CCC[C@H](C(=O)NCc3ccccc3OC)C2)nc2cccnc21 | -7% |
| O=c1cc(N2CCN(C3CCCC3)CC2)cnn1Cc1ccccc1 | -13% |

| Structure (SMILES) | % Inhibition |
| --- | --- |
| CC(C)(C)OC(=O)NS(=O)(=O)Nc1nccs1 | -13% |
| Cc1cc(NC(=O)c2cccc(S(=O)(=O)NC3CC3)c2)no1 | -8% |
| COCc1cc(F)ccc1NC(=O)NC1CCN(c2cc(C)nc(C)n2)CC1 | -5% |
| CN(C(=O)C(C)(C)Nc1ncc(C(F)(F)F)cc1Cl)c1ccc(Cl)cc1 | 35% |
| FC(F)(F)C1CN(c2nc(-c3ccccn3)nc3c2CCC3)C1 | 67% |
| Cc1nc(N)nc(C)c1C(=O)Nc1ccc(Nc2ncccn2)cc1 | 46% |
| O=C(NC(Cn1ccccc1=O)c1ccccc1)C1CCOC1 (configuration not stated) | 2% |
| Oc1cc(-c2ccc3ccccc3c2)[nH]n1 | -11% |
| CC(C)(C)c1cc([C@H](c2ccc(Cl)cc2)N2CCCCC2)cc(C(C)(C)C)c1O | 2% |
| Cn1cc(-c2ccc(Cl)cc2)c2ncn(CC(=O)Nc3cccc(Cl)c3)c(=O)c21 | -5% |
| OC(CNC1CCCNc2ccccc21)c1ccc(Cl)s1 (configuration not stated) | 58% |
| O=C(Nc1ccn(Cc2cccnc2)n1)c1ccc(-c2ccccc2F)o1 | -2% |
| O=C(NOCc1ccc(F)cc1)NC1CCCCC1 | -5% |
| Cc1nc(N2CCC(c3nc(-c4ccccc4)no3)CC2)c2c(C)noc2n1 | 54% |
| Cc1ccc(C(=O)N2CC(n3cnnc3C)C2)cc1F | -19% |
| COc1nc(-c2cccc(C(=O)NCC3CCOCC3)c2)ncc1F | 66% |
| COc1ccc(NC(=O)CN2N=C(C(=O)Nc3ccccc3)CCC2=O)cc1 | -15% |
| Cc1cc(NCCc2nccn2C)ncn1 | -15% |
| Cn1nc(C(F)(F)F)cc1B1OC(C)(C)C(C)(C)O1 | 4% |
| O=C(c1ccccc1)n1c(=O)n(C(=O)c2ccccc2)c2ccccc21 | 6% |
| COC(=O)C1NS(=O)(=O)c2ccc(Cl)cc2C1(O)c1ccccc1F (configuration not stated) | -5% |
| CCc1ccc(NC(=O)c2sc3nc(C)c(C(=O)Nc4ccc(C)cc4C)c(-c4ccccc4Cl)c3c2N)cc1 | 16% |

| Structure (SMILES) | % Inhibition |
| --- | --- |
| C[C@@H](C1CC1)N(C)S(=O)(=O)Cc1cc(Cl)cc(Cl)c1 | -3% |
| O=C(Nc1nc2ccccc2[nH]1)C1CCN(c2cc3c(nn2)CCC3)CC1 | 5% |
| COc1ccc(OC)c([C@H](C)NC(=O)N2CCS(=O)(=O)CC2)c1 | -3% |
| CCOC(=O)c1c(CN2CCCC2)n(C)c2cc(-c3cccnc3)c(O)c(Cn3ccnc3)c12 | 60% |
| CC(C(=O)Nc1nccs1)N1CCCC(c2ccn[nH]2)C1 (configuration not stated) | 50% |
| C[C@@H](C(=O)Nc1cccc2ccccc12)c1ccc(-c2ccccc2)c(F)c1 | -11% |
| Cc1cccc(C)c1OCC(=O)Nc1ccc(-c2nc3cc4ccccc4cc3[nH]2)cc1 | 10% |
| CCOC(=O)N1CCc2c(nc(-c3ccc(C)cc3)n(CC(=O)Nc3ccc(C(C)C)cc3)c2=O)C1 | -16% |
| Cc1nn(C)c(NC(=O)Nc2cccc(Cl)c2)c1C1=CCCCC1 | -5% |
| Cc1nnc(Cn2ncnc2-c2ccccc2Cl)o1 | -3% |
| CC(C)C(=O)N1CC[C@H](CC(=O)NCc2ccccc2)C1 | -4% |
| O=C(c1cccs1)N1CCN(C2CCCCCC2)CC1 | 1% |
| Cc1ccsc1NC(=O)OC(C)(C)C | 1% |
| CCOC(=O)c1cnc(N2CCCC2)nc1C1CCN(C(=O)OC(C)(C)C)CC1 | -2% |
| Cc1cccc(NC(=O)C(=O)N(C)[C@H]2CCCc3c2cnn3C)c1F | -17% |
| O=C(Nc1onc2c1CCC2)c1ccc2ccccc2c1 | 45% |
| CC(C)C(=O)NCC(=O)Nc1ccc(C(F)(F)F)cc1 | -15% |
| Cc1cccc(NC(=O)[C@@H](C#N)C(=O)C2CCC2)c1 | 0% |
| COc1nccnc1N(C(C)=O)S(=O)(=O)c1ccc(NC(C)=O)cc1 | -13% |
| Cc1cc(NS(=O)(=O)c2cccs2)n(-c2ccncc2)n1 | 2% |
| CCc1nnc2ccc(S(=O)(=O)Nc3cc(F)cc(F)c3)cn12 | -5% |
| COc1ccc(Cl)cc1NC(=O)Cc1c(C)nc2nc(-c3ccccc3C)nn2c1C | -2% |

| Structure (SMILES) | % Inhibition |
| --- | --- |
| NC(=O)C(=O)Nc1ccccc1C(F)(F)F | -8% |
| Cc1cc(CN(C)Cc2nccn2C)ccc1N1CCCCC1 | -1% |
| Cc1ccc(S(=O)(=O)N2CCC(c3csc(N)n3)CC2)cc1 | -9% |
| O=S(=O)(c1ccccc1Br)N1CC[C@H]1c1ccccc1 | -6% |
| COc1cccc(CNC(=O)Cn2c(=O)n(Cc3cccc(OC)c3)c(=O)c3sccc32)c1 | 2% |
| CC1C=CC2C(=O)N(CC(F)(F)F)C(=O)C2C1C(=O)N1CCC(Cc2ccccc2)CC1 (configuration not stated) | -3% |
| Cc1cc(-c2ccccc2)nc2sc(-c3ccccc3)c([O-])[n+]12 | -2% |
| CNC(=O)c1cc(NS(=O)(=O)N2CCCCCC2)ccc1F | -8% |
| Cc1nc(Cn2nnc(NC(=O)c3cccc(F)c3)c2C)no1 | 1% |
| CC(C)Cn1ncnc1COC(=O)c1cccnc1 | -1% |
| c1cc(-c2cn3c(COc4ccc5c(c4)OCO5)nnc3s2)ccn1 | 3% |
| CCC(C)(C)NCC(=O)Nc1cc(F)ccc1F | -13% |
| COCc1cc(C(=O)N[C@H](c2ccccc2)C2CCOCC2)no1 | 0% |
| O=C(Cc1ccc(Cl)cc1Cl)N1CCc2[nH]nc(C(=O)N3CCN(c4ccccc4)CC3)c2C1 | -1% |
| Cc1nn(-c2ncc(C(F)(F)F)cc2Cl)c(=O)n1-c1cccc(F)c1 | -4% |
| Cc1ccccc1NC(=O)N1CCN(C(=O)c2nonc2N)CC1 | -7% |
| COc1cc(OC)c(S(=O)(=O)NC(C)C)cc1S(=O)(=O)NC(C)C | -4% |
| O=C(CCC(=O)c1ccc(F)cc1F)NS(=O)(=O)c1cccnc1 | -4% |
| COc1ccc(CNCCC2C(C)CN(C)C(C)C2Cc2ccccc2)cc1 (configuration not stated) | 59% |
| COc1nc(NC[C@H]2CCCN2C(C)C)ncc1F | 66% |
| Cc1c(-c2ccc(F)cc2)[nH]c2ccc(CNc3nccc(N(C)C)n3)cc12 | 29% |
| CCOCCc1nc(-c2ccccn2)c(CCOCC)nc1-c1ccccn1 | 10% |

| Structure (SMILES) | % Inhibition |
| --- | --- |
| Cc1cc(C)nc([C@@H](C#N)C(=O)c2ccnc(OCC(F)F)c2)n1 | -7% |
| CC(NCC(O)Cn1c(-c2ccccc2)c(-c2ccccc2)c2ccc3ccccc3c21)c1ccccc1 (configuration not stated) | 88% |
| FC(F)(F)c1cnc(N2CCOC3(CCOCC3)CC2)s1 | -2% |
| CCC(=O)N(CCN(C)C)Cc1c(-c2ccccc2)noc1N1CCCCC1 | 10% |
| CC(C)[C@H](Nc1ccc2nccnc2n1)c1nnc2n1CCC2 | -8% |
| COC(=O)c1ccc(C)c(NC(=O)c2ocnc2C2CC2)c1 | 2% |
| Cc1c([C@@H](NCc2ncccc2O)C(C)C)oc2ccccc12 | 99% |
| O=C(NCc1ccco1)c1cc2c(Cl)ccc3c2n1CCO3 | -1% |
| Cc1cccc(Nc2nc(-c3cnc(N4CCN(C)CC4)nc3C)cc(=O)[nH]2)c1 | -7% |
| O=C(Nc1[nH]c(=O)ncc1F)c1cccc2ccccc12 | 84% |
| Oc1nc(N2CCOC3(CCCC3)C2)ncc1F | 51% |
| CCOc1cc(C(=O)Nc2ccc3nc4c(c(Nc5ccc(OC)c(OC)c5)c3c2)CCCC4)cc(OCC)c1OCC | 96% |
| Cc1cnccc1NCCNCc1cccc(O)c1Cl | 88% |
| CCn1c(C)cc(C(=O)O[C@@H](C)C(=O)Nc2ncccn2)c1C | -4% |
| COC1(C)CC(NC(=O)C(C(C)C)N2CCCS2(=O)=O)C1(C)C (configuration not stated) | -9% |
| CC(C)Cc1cc(C(=O)N2CCc3c(C#N)cccc32)cc(O)n1 | -8% |
| Cc1ccccc1C(=O)Cc1ncc[nH]1 | 75% |
| NS(=O)(=O)c1ccc(CCNc2nc(-c3ccccc3)nc3ccccc23)cc1 | -2% |
| O=C(c1cc2ncccn2n1)N1CCc2ccccc2C1 | -3% |
